The source made the active and inactive calls.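 How the source made its calls: active means blocks over 60% of fluorescent estradiol binding at 10 µM; inactive means the rest.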
biological target: G-protein coupled estrogen receptor 1 (Homo sapiens) (UniProt Q99527); assay: displacement of E2-Alexa633 from GPER – cell-based, Cos7 GPR30-GFP, flow cytometry, 10 µM, primary screen (AID 1212); settings: fluorescent estrogen competition, at 10 µM; stronger effect = higher value

inhibition, active:
CC(=O)c1ccc2c(c1)C1C=CCC1C(c1cccc([N+](=O)[O-])c1)N2 (stereo not drawn) 64%

inhibition, inactive:
COc1ccccc1C1Nc2c(C(=O)O)cccc2C2C3CCC(C3)C12 (stereo not drawn) 5%
COc1cc(C2CC(=O)Nc3c2ccc2ccccc32)cc(Cl)c1O (stereo not drawn) 3%
COc1cc([C@@H]2Nc3ccc(S(=O)(=O)Nc4ccccc4F)cc3[C@@H]3C=CC[C@@H]32)cc(OC)c1OC 17%
CCOC(=O)c1ccc2c(c1)C1C=CCC1C(c1cccc([N+](=O)[O-])c1)N2 (stereo not drawn) 48%
COc1cc([N+](=O)[O-])cc2c1NC(c1ccc(Cl)cc1)C1CC=CC21 (stereo not drawn) 9%
Cc1nn(-c2ccccc2)c2sc(C#N)c(N)c12 58%
CC1CCCC(C)N1Cc1c(O)ccc2c3c(c(=O)oc12)CCC3 (stereo not drawn) 23%

outcome, inactive:
Oc1ccc2c(c1)c1c3n2CCNC3CCC1 (stereo not drawn)
CC(Nc1ccc(N2CCNCC2)cc1[N+](=O)[O-])C12CC3CC(CC(C3)C1)C2 (stereo not drawn)
COc1cccc(C2NCCc3cc(OC)c(OC)cc32)c1 (stereo not drawn)
CC(C)C1CC(CCNCc2ccc3c(c2)OCO3)(c2ccccc2)CCO1 (stereo not drawn)
O=C(O)COc1cc2oc(=O)c3c(c2cc1Cl)CCCC3
CCOc1cc2c(cc1OCC)C(C1CCCCC1)NCC2 (stereo not drawn)
CC(C)COc1ccc2c(c1)c1c3n2CCNC3CCC1 (stereo not drawn)
CC1(C)CC(=O)C=C(NC2CC(C)(C)NC(C)(C)C2)C1
COc1cc([N+](=O)[O-])cc2c1NC(c1ccc(Br)cc1)C1CC=CC21 (stereo not drawn)
CCCCCCc1cc2c3c(c(=O)oc2cc1OCC(=O)OC)CCC3
COc1ccc2c(c1)c1c3n2CCNC3CCC1 (stereo not drawn)
CC(=O)OC1CC2(C)C(=O)CCC2C2CCc3cc(O)ccc3C12 (stereo not drawn)
O=c1oc2cc(O)c(Cl)cc2c2c1CCCC2
CCCOc1cc(OCCC)c2c3c(c(=O)oc2c1)CCCC3
O=c1oc2c(CN3CCCC3)c(O)ccc2c2c1CCC2
CCCc1c(C(=O)OCC)[nH]c2c1C(=O)CC(c1ccccc1)C2 (stereo not drawn)
CC1(C)CC(=O)c2cn(-c3ccc(Cl)cc3)c(=N)c(C#N)c2C1
Cc1nc2ccccc2n1-c1cc(C(C)(C)C)c(O)c(C(C)(C)C)c1
Cc1oc2ccc(OCC#N)cc2c1C(=O)OC(C)C
CCCCc1cc(=O)oc2c(C)c(O)ccc12

Reference: PubChem BioAssay AID1212 (NMMLSC, 2008)
